# According to PubChem BioAssay (NCATS):
# Values joined by “and” are separate entries in the source; they are usually repeats but may differ in a detail not shown here. Identical values can stand only once. Records with an inconclusive call do not appear. Entries that show only a call come without a potency. Where a structure was tested more than once in an assay, its records may differ in their call. Active and inactive are the calls of the source. Unless noted, calls follow the shape of the dose curve; as a rule, active = well fitted inhibition curve with a large enough effect; inconclusive = small, poorly fitted or top-dose-only effect; inactive = flat fitted curve, though single readings scatter.
# What was measured:
# [1] = biological target: Peroxisome proliferator-activated receptor gamma (Homo sapiens) (UniProt P37231); test: qHTS assay for small molecule antagonists of peroxisome proliferator-activated receptor gamma signaling (AID 588537; active = well fitted inhibition curve with a large enough effect in the signal ratio, with a control signal flat, not every such curve was filed as active; the % refers to the signal ratio; also: potency is read from the fitted curve at half-maximal effect)
# Peroxisome proliferator-activated receptor gamma (Homo sapiens), sequence (P37231 whole entry, looked up): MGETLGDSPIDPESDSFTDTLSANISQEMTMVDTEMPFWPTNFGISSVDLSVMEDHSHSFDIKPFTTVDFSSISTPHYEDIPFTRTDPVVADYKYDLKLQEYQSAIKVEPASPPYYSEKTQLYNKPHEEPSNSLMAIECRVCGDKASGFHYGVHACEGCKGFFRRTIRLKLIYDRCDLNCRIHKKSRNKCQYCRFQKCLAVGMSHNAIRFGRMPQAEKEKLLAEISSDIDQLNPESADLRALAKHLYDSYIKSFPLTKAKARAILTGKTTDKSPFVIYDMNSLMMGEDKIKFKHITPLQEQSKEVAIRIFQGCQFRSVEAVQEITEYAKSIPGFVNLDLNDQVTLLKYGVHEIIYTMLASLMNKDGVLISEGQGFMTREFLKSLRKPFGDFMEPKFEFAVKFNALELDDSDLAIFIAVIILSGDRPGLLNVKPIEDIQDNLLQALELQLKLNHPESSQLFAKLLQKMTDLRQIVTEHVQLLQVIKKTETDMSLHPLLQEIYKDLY
# Procedure, shortened: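 We seeded GeneBLAzer HEK293 reporter cells at 3000 per well, allowed 6-6.5 h attachment at 37 C, then co-treated with test compound titrations and 50 nM rosiglitazone overnight (16 h). Inhibition was quantified from 460/530 nm emission ratios.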
# [2] = biological target: Vitamin D3 receptor (Homo sapiens) (UniProt P11473); test: qHTS assay for small molecule antagonists of vitamin D receptor signaling (AID 588541; calls by dose curve;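 also: receptor activated by calcitriol during compound treatment; series mostly up to about 77 µM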)
# Vitamin D3 receptor (Homo sapiens), sequence (P11473 whole entry, looked up): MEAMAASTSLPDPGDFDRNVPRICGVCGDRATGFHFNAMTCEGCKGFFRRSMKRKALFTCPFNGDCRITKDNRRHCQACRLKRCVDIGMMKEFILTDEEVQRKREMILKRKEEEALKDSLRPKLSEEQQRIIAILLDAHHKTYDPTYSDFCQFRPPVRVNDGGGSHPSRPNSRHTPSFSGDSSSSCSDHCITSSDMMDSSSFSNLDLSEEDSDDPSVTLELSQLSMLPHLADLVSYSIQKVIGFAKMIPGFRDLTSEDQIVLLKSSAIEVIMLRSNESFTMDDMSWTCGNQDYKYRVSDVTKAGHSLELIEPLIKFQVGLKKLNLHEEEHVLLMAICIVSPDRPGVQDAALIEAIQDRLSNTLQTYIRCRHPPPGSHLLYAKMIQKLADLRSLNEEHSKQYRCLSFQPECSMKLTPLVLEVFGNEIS
# Procedure, shortened: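 VDR-UAS-bla HEK293T cells (2000/well, 2% charcoal-stripped FBS) were treated with titrated compounds plus 1-alpha,25-dihydroxyvitamin D3 (50 nM or 3 nM final) for 16 h at 37 C. CCF4 beta-lactamase fluorescence was read; Hill fits gave IC50.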
# [3] = biological target: Vitamin D3 receptor (Homo sapiens) (UniProt P11473); test: qHTS assay for small molecule agonists of vitamin D receptor signaling (AID 588543; calls by dose curve)
# Procedure, shortened: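 qHTS in agonist mode: compound titrations stimulate a VDR-driven β-lactamase reporter in HEK293T cells over 16 h at 37 °C. Response normalized to 50 nM 1α,25-dihydroxyvitamin D3 = 100%, DMSO = 0%; Hill fitting gives EC50 and maximal response.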
# [4] = qHTS assay for small molecule agonists of retinoid X receptor alpha signaling (AID 588544); conditions: HEK293T RXRa-UAS-bla, beta-lactamase reporter, 18 h; 530 nm emission
# [5] = qHTS assay for small molecule antagonists of retinoid X receptor alpha signaling (AID 588546; active = well fitted inhibition curve with a large enough effect in the signal ratio, with a control signal flat, not every such curve was filed as active; the % refers to the signal ratio; also: potency is read from the fitted curve at half-maximal effect;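 as to max response: cells stimulated with 9-cis-retinoic acid as agonist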); conditions: HEK293T RXRa-UAS-bla, beta-lactamase ratio, antagonist mode; measured here: W530 green channel, cytotoxicity proxy
# Procedure, shortened: (§1)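 Beta-lactamase reporter inhibition, read as CCF4 fluorescence ratio (ex 405, em 460/530 nm) after 2 h at RT. HEK293T UAS-bla cells, 2500/well, were stimulated with 9-cis-RA at 500 or 100 nM final alongside test compound for 18 h at 37 C.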
# [6] = biological target: Retinoic acid receptor RXR-alpha (Homo sapiens) (UniProt P19793); test: as above; conditions: HEK293T RXRa-UAS-bla, beta-lactamase ratio, antagonist mode
# Retinoic acid receptor RXR-alpha (Homo sapiens), sequence (P19793 whole entry, looked up): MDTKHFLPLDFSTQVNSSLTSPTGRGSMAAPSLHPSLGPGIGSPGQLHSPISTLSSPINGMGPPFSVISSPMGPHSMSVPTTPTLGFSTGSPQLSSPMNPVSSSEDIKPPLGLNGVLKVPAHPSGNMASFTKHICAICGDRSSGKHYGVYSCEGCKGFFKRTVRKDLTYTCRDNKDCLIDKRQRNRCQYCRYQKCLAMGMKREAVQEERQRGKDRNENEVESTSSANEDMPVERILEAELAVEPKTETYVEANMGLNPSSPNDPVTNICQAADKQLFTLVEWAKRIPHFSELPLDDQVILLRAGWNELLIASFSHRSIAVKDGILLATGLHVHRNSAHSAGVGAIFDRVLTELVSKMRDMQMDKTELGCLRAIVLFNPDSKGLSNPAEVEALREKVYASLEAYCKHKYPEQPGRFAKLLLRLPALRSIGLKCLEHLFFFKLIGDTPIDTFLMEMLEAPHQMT
# Procedure, shortened: as §1
# [7] = biological target: Thyroid hormone receptor beta (Homo sapiens) (UniProt P10828); test: qHTS assay for small molecule antagonists of thyroid hormone receptor beta signaling (AID 588547; active = well fitted inhibition curve with a large enough effect in the signal ratio, with a control signal flat, not every such curve was filed as active; the % refers to the signal ratio;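 also: cells stimulated with 0.4 nM T3 agonist during compound exposure; series mostly up to about 77 µM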); conditions: TR-UAS-bla HEK293, beta-lactamase ratio, antagonist mode, 18 h
# Thyroid hormone receptor beta (Homo sapiens), sequence (P10828 whole entry, looked up): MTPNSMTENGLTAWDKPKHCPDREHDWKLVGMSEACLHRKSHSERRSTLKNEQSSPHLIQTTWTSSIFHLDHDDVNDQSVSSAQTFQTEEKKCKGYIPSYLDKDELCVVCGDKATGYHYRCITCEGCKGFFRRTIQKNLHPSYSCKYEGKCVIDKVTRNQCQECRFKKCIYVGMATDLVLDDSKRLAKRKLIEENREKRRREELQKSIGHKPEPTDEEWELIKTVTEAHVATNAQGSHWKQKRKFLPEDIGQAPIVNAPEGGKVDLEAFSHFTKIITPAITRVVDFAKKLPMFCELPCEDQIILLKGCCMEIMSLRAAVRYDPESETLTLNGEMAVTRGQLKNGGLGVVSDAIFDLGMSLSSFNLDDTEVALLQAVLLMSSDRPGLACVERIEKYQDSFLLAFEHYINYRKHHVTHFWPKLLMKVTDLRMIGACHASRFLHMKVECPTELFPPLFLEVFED
# Procedure, shortened: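 TR-UAS-bla GripTite HEK293 cells in 2% charcoal/dextran FBS medium were preincubated 4 h at 37 C, given compound (0.59 nM to 92 uM) plus 0.4 nM T3 (final) for 18 h, then CCF4 for 2 h at RT; Hill fit gave IC50.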
# [8] = biological target: Voltage-gated inwardly rectifying potassium channel KCNH2 (Homo sapiens) (UniProt Q12809); test: qHTS Assay for Small Molecule Inhibitors of the Human hERG Channel Activity (AID 588834);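 also: lower thallium flux fluorescence means stronger hERG block; nearly all actives have a fitted effect of over 50% in size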; also: potency is read from the fitted curve at half-maximal effect
# Voltage-gated inwardly rectifying potassium channel KCNH2 (Homo sapiens), sequence (Q12809 whole entry, looked up): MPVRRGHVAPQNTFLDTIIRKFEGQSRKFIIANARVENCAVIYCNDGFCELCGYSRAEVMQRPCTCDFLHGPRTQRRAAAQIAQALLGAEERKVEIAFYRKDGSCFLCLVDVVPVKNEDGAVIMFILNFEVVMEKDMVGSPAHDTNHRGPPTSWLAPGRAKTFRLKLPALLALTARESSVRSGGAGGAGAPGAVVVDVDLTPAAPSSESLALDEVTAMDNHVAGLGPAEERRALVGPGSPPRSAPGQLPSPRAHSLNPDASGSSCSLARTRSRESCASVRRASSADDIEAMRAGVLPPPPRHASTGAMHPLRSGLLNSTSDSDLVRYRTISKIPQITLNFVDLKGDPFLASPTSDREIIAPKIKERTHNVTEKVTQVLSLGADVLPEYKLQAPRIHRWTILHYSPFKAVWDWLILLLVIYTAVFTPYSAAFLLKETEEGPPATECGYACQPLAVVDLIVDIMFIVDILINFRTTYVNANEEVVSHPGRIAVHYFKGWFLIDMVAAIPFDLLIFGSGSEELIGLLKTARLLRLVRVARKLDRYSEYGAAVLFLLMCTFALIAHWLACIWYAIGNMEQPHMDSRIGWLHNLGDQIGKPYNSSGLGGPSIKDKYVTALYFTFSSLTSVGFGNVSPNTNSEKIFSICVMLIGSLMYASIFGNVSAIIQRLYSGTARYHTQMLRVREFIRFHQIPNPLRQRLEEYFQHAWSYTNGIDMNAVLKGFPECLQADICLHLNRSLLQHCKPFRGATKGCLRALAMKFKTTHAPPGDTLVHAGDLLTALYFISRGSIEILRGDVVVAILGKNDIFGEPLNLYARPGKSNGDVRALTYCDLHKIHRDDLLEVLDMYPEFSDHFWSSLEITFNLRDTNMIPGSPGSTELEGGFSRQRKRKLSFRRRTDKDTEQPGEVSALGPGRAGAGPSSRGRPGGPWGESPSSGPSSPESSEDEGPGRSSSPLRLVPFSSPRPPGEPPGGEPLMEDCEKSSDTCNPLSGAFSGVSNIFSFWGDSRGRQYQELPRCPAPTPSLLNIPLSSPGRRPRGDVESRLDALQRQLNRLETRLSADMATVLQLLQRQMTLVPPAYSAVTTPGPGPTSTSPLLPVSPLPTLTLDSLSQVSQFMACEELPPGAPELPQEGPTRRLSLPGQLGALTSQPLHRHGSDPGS
# Procedure, shortened: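 Measured: FluxOR fluorescence after thallium stimulation in U2OS cells transduced with hERG by baculovirus. Compounds pre-incubated around 10 min; medium Opti-MEM with 2% FCS. AC50 from Hill equation.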
# [9] = biological target: Luciferin 4-monooxygenase (Photinus pyralis) (UniProt P08659); test: Biochemical firefly luciferase enzyme assay for NPC (AID 624030); also: nearly all actives have a fitted effect of over 70% in size; also: potency is read from the fitted curve at half-maximal effect
# Luciferin 4-monooxygenase (Photinus pyralis), sequence (P08659 whole entry, looked up): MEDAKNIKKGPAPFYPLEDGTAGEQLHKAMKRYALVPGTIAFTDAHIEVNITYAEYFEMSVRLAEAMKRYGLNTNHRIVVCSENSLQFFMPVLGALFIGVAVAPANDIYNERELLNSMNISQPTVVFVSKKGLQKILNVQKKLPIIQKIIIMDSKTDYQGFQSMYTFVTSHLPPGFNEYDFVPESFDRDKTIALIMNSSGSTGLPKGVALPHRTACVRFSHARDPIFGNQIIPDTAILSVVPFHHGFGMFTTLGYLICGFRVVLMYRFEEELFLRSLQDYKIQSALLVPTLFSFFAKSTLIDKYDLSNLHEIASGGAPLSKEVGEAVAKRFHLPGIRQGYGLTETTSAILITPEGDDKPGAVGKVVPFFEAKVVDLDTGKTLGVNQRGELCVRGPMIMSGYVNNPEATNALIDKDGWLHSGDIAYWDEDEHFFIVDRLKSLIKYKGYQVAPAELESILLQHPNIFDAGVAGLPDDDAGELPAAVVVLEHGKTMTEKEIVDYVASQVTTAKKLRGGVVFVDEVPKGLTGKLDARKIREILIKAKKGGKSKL
# Procedure, shortened: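 Counter-screen for direct inhibition of the luciferase enzyme by approved-drug library compounds, run at 10 nM enzyme in 50 mM Tris acetate (final). Luminescence was read within 5 min of enzyme-buffer addition and normalized to PTC124 versus DMSO (0%).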
smiles,measurement,setting,value
Oc1ccccc1-c1ccccc1,Potency,[1],39.8 µM (active) and inactive
same,outcome,[2],inactive
same,outcome,[3],inactive
same,max response,[4],9.97% and -12.1% and -6.9%
same,max response,[5],-4.16% and -11.3% and -6.05%
same,max response,[6],10.1% (inactive) and -5.66% (inactive) and 6.56% (inactive)
same,activity change % (negative = inhibition),[7],19.4% (inactive) and 13.4% (inactive)
same,Potency,[8],inactive
same,Potency,[9],inactive
COc1ccc(Cc2nccc3cc(OC)c(OC)cc23)cc1OC,Potency,[8],inactive
Oc1cc(Cl)ccc1Oc1ccc(Cl)cc1Cl,Potency,[1],inactive
same,outcome,[2],inactive
same,outcome,[3],inactive
same,max response,[5],-6.33%
same,Potency,[6],44.7 µM (active)
same,Potency,[8],inactive
same,Potency,[9],inactive
CNCC(O)c1ccc(O)cc1 (stereo not drawn),outcome,[2],inactive
same,outcome,[3],inactive
same,max response,[4],4.18%
same,max response,[5],8.32%
same,max response,[6],7.59% (inactive)
same,activity change % (negative = inhibition),[7],3.5% (inactive)
same,Potency,[8],inactive
CCOP(=S)(OCC)Oc1cc(C)nc(C(C)C)n1,Potency,[1],inactive
same,max response,[4],-5.09% and -15.6%
same,max response,[5],-12.3% and -5.87%
same,max response,[6],-2.21% (inactive) and -10% (inactive)
same,activity change % (negative = inhibition),[7],-8.33% (inactive) and 8.71% (inactive)
same,Potency,[8],inactive
same,Potency,[9],inactive
Clc1ccc(CCC(Cn2ccnc2)Sc2c(Cl)cccc2Cl)cc1 (stereo not drawn),Potency,[8],5.01 µM (active)
CC1OC(C)OC(C)O1 (stereo not drawn),Potency,[8],inactive
same,Potency,[9],inactive
CCC(C(N)=O)N1CCCC1=O (stereo not drawn),Potency,[8],inactive
same,Potency,[9],inactive
N[C@@H](Cc1ccc(N(CCCl)CCCl)cc1)C(=O)O,Potency,[9],inactive
CN1CCN(C2=Nc3cc(Cl)ccc3Nc3ccccc32)CC1,Potency,[9],inactive
CCC(COC(=O)c1cc(OC)c(OC)c(OC)c1)(c1ccccc1)N(C)C (stereo not drawn),Potency,[9],inactive
CCOC(=O)C1(c2ccccc2)CCN(CCC(C#N)(c2ccccc2)c2ccccc2)CC1,Potency,[8],0.355 µM (active)
same,Potency,[9],inactive
O=C1NCN(c2ccccc2)C12CCN(CC1COc3ccccc3O1)CC2 (stereo not drawn),Potency,[8],6.31 µM (active) and 7.94 µM (active)
same,Potency,[9],inactive
CC(=O)Nc1cc([As](=O)(O)O)ccc1O,Potency,[8],inactive
same,Potency,[9],inactive
CC(C)(C)NCC(O)c1cc(Cl)c(N)c(Cl)c1 (stereo not drawn),Potency,[8],inactive
same,Potency,[9],inactive
CC(C)=CCOc1c2occc2cc2ccc(=O)oc12,Potency,[9],inactive
C=C1CC[C@@]2(O)[C@H]3Cc4ccc(O)c5c4[C@@]2(CCN3CC2CC2)[C@H]1O5,Potency,[8],inactive
same,Potency,[9],inactive
COc1ccc(C(CN(C)C)C2(O)CCCCC2)cc1 (stereo not drawn),Potency,[8],inactive
same,Potency,[9],inactive
CC(CCc1ccccc1)NC(C)C(O)c1ccc(O)cc1 (stereo not drawn),Potency,[8],7.08 µM (active) and 2 µM (active)
same,Potency,[9],inactive
CO[C@]12CC[C@@]3(C[C@@H]1[C@](C)(O)C(C)(C)C)[C@@H]1Cc4ccc(O)c5c4[C@@]3(CCN1CC1CC1)[C@H]2O5,Potency,[9],inactive
Cc1ccc(S(=O)(=O)N[C@@H](CCCCN)C(=O)CCl)cc1,Potency,[8],inactive
same,Potency,[9],inactive
CC(=O)[C@H]1CC[C@H]2[C@@H]3CC[C@H]4C[C@H](O)CC[C@]4(C)[C@H]3C(=O)C[C@]12C,Potency,[9],inactive
O=C(O)c1ccc2[nH]cc(CCCCN3CC=C(c4ccccc4)CC3)c2c1,Potency,[8],inactive
same,Potency,[9],inactive
COc1ccccc1N1CCNCC1,Potency,[8],inactive
same,Potency,[9],inactive
CN1CCN(C(=O)O[C@H]2c3nccnc3C(=O)N2c2ccc(Cl)cn2)CC1,Potency,[8],inactive
same,Potency,[9],inactive
CC[N+]1(C)CCCC(OC(=O)C(O)(c2ccccc2)c2ccccc2)C1 (stereo not drawn),Potency,[8],inactive
same,Potency,[9],inactive
NC(=Nc1ccccc1)Nc1ccccc1,Potency,[9],inactive
Cc1ncc(CNC(=O)N(CCCl)N=O)c(N)n1,Potency,[8],inactive
same,Potency,[9],inactive
CCCN1CCC[C@@H]2Cc3[nH]ncc3C[C@H]21,Potency,[9],inactive
Fc1ccc(C(OCCN2CCN(CCCc3ccccc3)CC2)c2ccc(F)cc2)cc1,Potency,[9],inactive
Cc1ccc2c(n1)Oc1ccc(C(C)C(=O)OCC(=O)N(C)C)cc1C2 (stereo not drawn),Potency,[9],14.4 µM (active)
CC(=O)Oc1ccccc1C(=O)Nc1ncc([N+](=O)[O-])s1,Potency,[9],0.721 µM (active)
CC1NCCOC1c1ccccc1 (stereo not drawn),Potency,[8],inactive
same,Potency,[9],inactive
O=c1[nH]c2ccccc2n1CCCN1CCC(n2c(=O)[nH]c3cc(Cl)ccc32)CC1,Potency,[9],inactive
Cc1cccc(C)c1NC(=O)CN1CCCC1=O,Potency,[9],inactive
CN(C)CCc1ccc(O)cc1,Potency,[8],inactive
same,Potency,[9],inactive
CC(C)CC(N(C)C)C1(c2ccc(Cl)cc2)CCC1 (stereo not drawn),Potency,[8],inactive
same,Potency,[9],inactive
CCCC1CCCCN1 (stereo not drawn),Potency,[8],inactive
same,Potency,[9],inactive
COc1ccc(C(=O)c2c(C)n(CCN3CCOCC3)c3ccccc23)cc1,Potency,[8],inactive
same,Potency,[9],inactive
C#CCOC(C(=O)OCCN(C)C)(c1ccccc1)c1ccccc1,Potency,[8],inactive
same,Potency,[9],inactive
